Compound activity (PubChem)
VCAM1 TNFa pot – potentiators of TNFa-induced VCAM1 expression, primary screen, imaging, HUVEC, TNFa stimulus, immunofluorescence; 93,000 tested, 0.19% active; activation, % at 2 µM; HUVEC TNFa-stimulated VCAM-1 immunofluorescence, high-content imaging; scaled per plate to unstimulated/TNFa-only wells;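 active means activation above the screen mean plus 3 SD, with well images confirming the hit on visual review, cut at about 28% in these data, passing the limit was not always enough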;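 further: signal is the number of cytoplasmic VCAM-1 stained grains per positive cell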
VCAM1 pot confirm – potentiators of TNFa-induced VCAM1 expression, confirmation, imaging, HUVEC, triplicate retest. shares compounds with VCAM1 TNFa pot. HUVEC TNFa-stimulated VCAM-1 immunofluorescence imaging. activation, % at 2 µM. 230 tested, under 10 active. AID 1034, 2008;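 active means activation above 30% in triplicate retests at 2 µM, then confirmed by visual review of the well images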;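 further: scaled per plate between unstimulated and TNFa-stimulated DMSO control wells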
* = called active by the depositor; ? = inconclusive. This is one part of a sample in which hits are shown more often than they occur.

SMILES | VCAM1 TNFa pot | others
CCN1C(=O)/C(=C/c2cn(C)nc2C)SC1=S | 53* | VCAM1 pot confirm=-5
CN(CP(=O)(O)CN(C)S(C)(=O)=O)S(C)(=O)=O | 32* | VCAM1 pot confirm=-12
COC1(OC)C(/C=C/c2ccc(C)cc2)C(C#N)(C#N)C1(OC)OC (stereo not given) | -5
COc1ccc(/C=N\NS(=O)(=O)c2ccc(Cl)cc2)cc1COc1ccccc1[N+](=O)[O-] | 2
CC(C)(C)C1CCC2(CC1)C(Nc1cccc(C(F)(F)F)c1)=NC(=S)N2CC#N (stereo not given) | ? | VCAM1 pot confirm=-10
Cc1ccc(N2CC(C(=O)Nc3ccccc3C(=O)NC3CCCCC3)CC2=O)cc1C (stereo not given) | 19
CCCCCC(=O)N1CCN(CCN=CC2=C(O)CC(c3cccs3)CC2=O)CC1 (stereo not given) | -16
CC(=O)Nc1c(C(=O)N2CCCCCC2)cnn1-c1ccccc1Cl | -12
COc1ccc(-c2cc(O)cc(O)c2)cc1 | -1
